PubChem BioAssay
Active and inactive are the calls of the source. Unless noted, how the calls were made is not given here.

Experiments:
[1] = tested on: XIP peptide (Xip251-270) binding; experiment: XIP fragment 251-270 binding compounds – biochemical, small-molecule microarray, fluorescence 635/667 nm, 0.1 µg/mL protein, primary screen (AID 1182); details: fluorescent protein binding, 635 nm, higher = more signal, called active from +8 up or from −8 down
XIP peptide (Xip251-270) = experiment: compounds binding XIP fragment 251-270 – biochemical, small-molecule microarray, fluorescence 635/667 nm, 0.5 µg/mL protein, primary screen (AID 1183); details: fluorescence 635 nm, higher = more signal
[2] = blood-stage malaria parasite viability loss – strain 3D7, DAPI fluorescence, 100 nL, primary screen (AID 1184);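 further: parasites grown inside human red blood cells in medium with human serum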; details: P. falciparum 3D7 growth, 3 d, higher = more signal
[3] = molecular target: Homeobox protein Hox-A13 (Mus musculus) (UniProt Q62424); experiment: disruptors of Hoxa13 oligonucleotide interaction – biochemical, fluorescence polarization, labeled oligonucleotide, primary screen (AID 1185); details: Hoxa13:DNA binding, 15 min, higher = more signal, called active from +8 up or from −8 down
Sequence of Homeobox protein Hox-A13 (Mus musculus) (Q62424 whole entry, looked up): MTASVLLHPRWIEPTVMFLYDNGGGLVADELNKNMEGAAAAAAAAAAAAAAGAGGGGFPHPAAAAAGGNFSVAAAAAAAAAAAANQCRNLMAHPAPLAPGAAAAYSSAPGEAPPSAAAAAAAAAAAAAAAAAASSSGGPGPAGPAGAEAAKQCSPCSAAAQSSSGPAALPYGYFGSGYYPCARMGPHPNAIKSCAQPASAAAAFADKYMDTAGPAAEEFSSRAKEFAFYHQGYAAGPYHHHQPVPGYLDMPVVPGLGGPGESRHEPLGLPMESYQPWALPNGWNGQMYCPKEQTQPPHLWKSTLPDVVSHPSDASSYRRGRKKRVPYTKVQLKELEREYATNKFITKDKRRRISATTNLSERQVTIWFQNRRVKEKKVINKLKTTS

[4] = blockers of DNA damage checkpoint Chk1 activation – imaging, HeLa, hydroxyurea, phospho-Chk1 antibody, percent positive cells, primary screen (AID 1186); details: hydroxyurea-induced phospho-Chk1 immunofluorescence imaging, higher = more signal
[5] = blockers of DNA damage checkpoint Chk1 activation – imaging, HeLa, hydroxyurea, phospho-Chk1 nuclear intensity, primary screen (AID 1187); details: hydroxyurea-induced phospho-Chk1 immunofluorescence imaging, higher = more signal

Compound	composite z-score [1]	composite z-score (XIP peptide (Xip251-270))	z-score [2]	z-score [3]	z-score [4]	z-score [5]
C=CCC(OC(C)=O)[C@@H]1[C@@H](N(Cc2ccc(-c3cccc(C(F)(F)F)c3)o2)C(=O)c2ccc(C)cc2)c2cc(OCCCO)ccc2N1C(=O)Cc1ccc(OC)cc1 (stereo partly specified)	-0.635 (inactive)	-0.0047	-0.549	-0.791 (inactive)	-0.159 (inactive)	0.0947 (inactive)
NC(=O)N1C(=O)C2C(C1=O)C1C=C(CCCO)C2C(C2CC2)N1Cc1cccc(OC(F)(F)F)c1 (stereo unspecified)	0.198 (inactive)	-0.341	1.17	-8.76 (active)	0.791 (inactive)	0.384 (inactive)
COCCCNC(=O)[C@@]1(Sc2ccc(C)cc2)CC(=O)N(Cc2ccccc2Cl)[C@@H]1c1ccc(CO)cc1I	-0.517 (inactive)	0.194	1.22	-2.55 (inactive)	0.234 (inactive)	0.456 (inactive)
[N-]=[N+]=NCc1ccccc1C[C@]1(C(=O)N2CCOCC2)COC(c2ccc(OCCCO)cc2)=N1	0.15 (inactive)	0.711	-2.2	-4.87 (inactive)	-0.677 (inactive)	-0.718 (inactive)
COc1ccc([Si](C)(C)[C@@H]2[C@@H](CCn3cc([C@H](O)c4ccccc4)nn3)O[C@]3(C(=O)N(Cc4cccc(N5C(=O)c6cccc7cccc5c67)c4)c4ccccc43)[C@H]2C)cc1	0.368 (inactive)	0.45	-2.38	-1.19 (inactive)	-0.779 (inactive)	-1.33 (inactive)
CC(=O)NCCCC[C@@H]1NC(=O)[C@H]2C[C@@H](C(=O)NCCCCCNC(=O)CS)[C@@H](c3cccc(OCCO)c3)N2C1=O	4.01 (inactive)	0.854	-0.559	-3.69 (inactive)	0.276 (inactive)	0.591 (inactive)
COc1cc(NN2C(C(O)C3CCCCC3)C=CC3C(=O)N(c4ccccc4)C(=O)C32)cc(OC)c1OC (stereo unspecified)	1.15 (inactive)	0.751	-0.495	-4.43 (inactive)	0.0699 (inactive)	-0.253 (inactive)
CC1(C)C(=O)C(c2ccccc2)=C2CN3C(=O)N(CCc4ccccc4)C(=O)C3(Cc3ccc(C(F)(F)F)cc3)C=C21 (stereo unspecified)	0.251 (inactive)	0.279	-0.745	-1.55 (inactive)	0.175 (inactive)	0.0024 (inactive)
COCCOC(=O)N1C(=O)[C@@]2(c3cc(C#CCC(C(=O)OC)C(=O)OC)ccc31)[C@H](C(=O)NC[C@H](O)c1ccccc1)[C@H]1C(=O)O[C@H](c3ccccc3)[C@H](c3ccccc3)N1[C@@H]2c1ccc(O)cc1	0.363 (inactive)	0.724	-1.84	-1.61 (inactive)	-0.129 (inactive)	-0.117 (inactive)
C=CCNC(=O)[C@H]1[C@@H]2C(=O)O[C@@H](c3ccccc3)[C@@H](c3ccccc3)N2[C@@H](c2ccc(O)cc2)[C@]12C(=O)N(C(=O)OCCOC)c1ccc(C#CCC(C(=O)OC)C(=O)OC)cc12	2.8 (inactive)	0.761	-2.07	-0.414 (inactive)	-0.0546 (inactive)	-0.0093 (inactive)
COCCOC(=O)N1C(=O)[C@@]2(c3cc(C#CC4=CCCCC4)ccc31)[C@H](c1ccc(O)cc1)N1[C@H](c3ccccc3)[C@H](c3ccccc3)OC(=O)[C@H]1[C@@H]2C(=O)NC[C@H](O)c1ccccc1	0.816 (inactive)	0.75	-1.69	1.07 (inactive)	-0.0889 (inactive)	0.129 (inactive)
O=C(CS)NCCCCCCNC(=O)[C@@H]1C[C@@H]2C(=O)NCC(=O)N2[C@@H]1c1ccc(O)cc1	1.06 (inactive)	0.897	0.271	-1.63 (inactive)	-0.0858 (inactive)	0.201 (inactive)
COCCOC(=O)N1C(=O)[C@@]2(c3cc(C#CCNC(N)=O)ccc31)[C@H](c1ccc(OCCO)cc1)N1[C@H](c3ccccc3)[C@H](c3ccccc3)OC(=O)[C@H]1[C@@H]2C(N)=O	0.236 (inactive)	0.442	0.691	-2.25 (inactive)	0.139 (inactive)	0.189 (inactive)
C=C(/C(=C/C[C@H](OC(=O)c1ccncc1)c1cccc(OCCO)c1)c1cnc2ccccc2c1)C(C)C	0.0082 (inactive)	0.67	-1.42	-5.01 (inactive)	0.654 (inactive)	0.212 (inactive)
CC(C)C[C@@H]1NC(=O)[C@H]2C[C@@H](C(=O)NCCCCCN)[C@@H](c3cccc(OCCO)c3)N2C1=O	1.35 (inactive)	0.853	0.304	-3.68 (inactive)	-0.242 (inactive)	0.0992 (inactive)
Cc1ccc(S[C@]2(C(=O)NCC(C)C)CC(=O)N(C3Cc4ccccc4C3)[C@@H]2c2ccc(CO)cc2I)cc1	-0.238 (inactive)	-0.658	-0.233	-2.9 (inactive)	0.495 (inactive)	0.307 (inactive)
COCCCNC(=O)[C@@H]1c2ccccc2C(=O)N(C2Cc3ccccc3C2)[C@H]1c1ccc(CO)cc1	-0.295 (inactive)	0.583	-0.804	-2.44 (inactive)	-0.533 (inactive)	-0.726 (inactive)
CCN(CC)c1ccc(N2CC=CC34O[C@@H]5C=CCCOC(=O)C5[C@H]3C(=O)N(CCO)[C@@H]4C2=O)cc1 (stereo partly specified)	-0.828 (inactive)	-0.72	0.0497	-5.85 (inactive)	-0.516 (inactive)	-0.584 (inactive)
C=CCC(OC(C)=O)[C@@H]1[C@@H](N(Cc2cc3ccccc3o2)C(=O)c2ccc(-c3ccccc3)cc2)c2cc(OCCCO)ccc2N1C(=O)Cc1ccc(OC)cc1 (stereo partly specified)	0.112 (inactive)	0.0332	-0.846	-1.8 (inactive)	0.754 (inactive)	0.0035 (inactive)
CN(C)C(=O)[C@]1(CCS(=O)(=O)c2ccccc2)N=C(c2ccc(OCCCO)cc2)O[C@@H]1c1ccccc1	0.428 (inactive)	0.701	-1.96	-5.77 (inactive)	-0.161 (inactive)	0.0689 (inactive)
O=C1OCCC/C=C\[C@H]2OC34C=CCN(c5ccc6ccccc6c5)C(=O)[C@H]3N(CCCO)C(=O)[C@@H]4C12 (stereo partly specified)	0.0317 (inactive)	0.481	0.267	-5.72 (inactive)	1.41 (inactive)	0.656 (inactive)
COCCOC(=O)N1C(=O)[C@@]2(c3cc(C#CC4=CCCCC4)ccc31)[C@H](C(=O)N1CCCCCCC1)[C@H]1C(=O)O[C@H](c3ccccc3)[C@H](c3ccccc3)N1[C@@H]2c1ccc(OCCO)cc1	-0.404 (inactive)	0.56	-2.01	-15.8 (active)	0.0039 (inactive)	-0.192 (inactive)
C=C(/C(=C/C[C@H](OC(=O)c1ccncc1)c1ccccc1OCCO)c1cnc2ccccc2c1)C(C)C	-0.0266 (inactive)	0.615	-2.96	-4.2 (inactive)	0.39 (inactive)	0.0188 (inactive)
COCCOC(=O)N1C(=O)[C@@]2(c3cc(C#CCC(C(=O)OC)C(=O)OC)ccc31)[C@H](C(=O)NC[C@H](O)c1ccccc1)[C@H]1C(=O)O[C@H](c3ccccc3)[C@H](c3ccccc3)N1[C@@H]2c1ccc(OCCO)cc1	3.06 (inactive)	0.64	-2.28	-0.301 (inactive)	0.0558 (inactive)	0.176 (inactive)
C=CCC(OC(C)=O)[C@@H]1[C@@H](N(Cc2cccc3ccccc23)C(=O)c2cccc3ccccc23)c2cc(OCCCO)ccc2N1C(=O)c1ccc2ccccc2c1 (stereo partly specified)	0.25 (inactive)	0.012	-2.41	-1.18 (inactive)	-0.534 (inactive)	-0.158 (inactive)
COCCOC(=O)N1C(=O)[C@@]2(c3cc(C#CC4(O)CCCCCC4)ccc31)[C@H](c1ccc(OCCO)cc1)N1[C@H](c3ccccc3)[C@H](c3ccccc3)OC(=O)[C@H]1[C@@H]2C(=O)Nc1nc2ccccc2s1	0.284 (inactive)	0.78	-0.726	1.07 (inactive)	0.218 (inactive)	0.561 (inactive)
